# Only some compounds are listed: those with a hit (about 8.8% of all), similar ones and a draw of the others.
# KB-V1 cytotox = KB-V1 MDR subline cytotoxicity | KB-V1 MDR cells viability, CellTiter-Glo, 72 h | Potency, µM (titrated, usually from 46.1 µM), usual class: cytotoxic | hit rate 3.4% among 400,000; note: potency is the fitted concentration of half-maximal effect; nearly all actives have a fitted effect of over 60% in size
#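 Potencies derive from concentration-effect curves fitted to normalized luminescence (CellTiter-Glo) of KB-V1 cells treated for 72 h at 37 degrees C in phenol-red-free DMEM containing 10% FBS.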
# IL-1B inflam inh = inflammasome signaling inhibition, IL-1 beta readout; THP-1 LPS/ATP IL-1B secretion, AlphaLISA, 16 h; stronger effect = lower value; activity change, % at 57.5 µM; hit rate 4.7% among 360,000; AID 743279; in the data active = activity change below about -50%; inconclusive = mostly about -30% to -49%
#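 THP-1 cells pretreated 1 hr with compounds (up to 57.5 uM final), then stimulated with LPS (250 ng/mL final) plus ATP (1.25 mM final); secreted IL-1B measured by AlphaLISA after 16 hr, decreased signal indicating inhibition.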
# HT1080 IDH1KD tx = kills HT-1080 cells with IDH1 knockdown; HT-1080 IDH1 knockdown viability, ATP luminescence, 48 h; Potency, µM (doses to about 46.1 µM), for the others: top-dose activity, negative = toxicity, most hits filed as cytotoxic; hit rate 2% among 360,000; AID 686971;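 note: potency is the fitted concentration of half-maximal effect; 0% = DMSO wells and -100% = cell-free medium wells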
#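 IDH1KD HT-1080 cells, 750/well, RPMI + 5% FBS; compound pinned after 2 h settling; 48 h, 37 °C; CellTiter-Glo luminescence; % activity normalised to DMSO and no-cell wells; curves fitted, classed by r2 and efficacy.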
# KB-3-1 cytotox = kills parental KB-3-1 adenocarcinoma cells. KB-3-1 viability, CellTiter-Glo ATP luminescence, 72 h. Potency, µM (titrated, usually from 46.1 µM), usual class: cytotoxic. hit rate 1.4% among 400,000; note: potency is the fitted concentration of half-maximal effect; nearly all actives have a fitted effect of over 60% in size
#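 Cytotoxicity measured as CellTiter-Glo luminescence after 72 h at 37 C. Compound titrations were pinned onto drug-naive KB-3-1 parental adenocarcinoma cells grown in DMEM with 10% FBS, and normalized data fitted to concentration-response curves.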
# HT1080NT lethal = kills 2HG-producing HT-1080-NT fibrosarcoma cells. HT-1080-NT fibrosarcoma viability, CellTiter-Glo ATP luminescence, 48 h. Potency, µM (highest dose often 46.1 µM), for the others: at the highest dose activity, negative = less viability, hits mostly cytotoxic. hit rate 1.6% among 360,000;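 note: NT is the 2HG producing partner of a matched IDH1 knockdown line; potency is the fitted concentration of half-maximal effect; 0% = DMSO-treated cells and -100% = media-only wells without cells; nearly all actives have a fitted effect of over 55% in size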
#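 Compounds were tested in concentration-response format on HT-1080-NT cells for 48 hours at 37 degrees C. Cell viability came from CellTiter-Glo luminescence; curves were classified by r2, response magnitude and activity.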
# Starred values were filed as active, the others as inactive; i = inactive; ? = inconclusive; / = no result shown; [ ] = dose if it differs, or a comment. Unless noted, calls come from the whole dose curve; as a rule, active = well fitted curve in the direction sought with a large enough effect; inconclusive = small, poorly fitted or top-dose-only effect, or another doubt; inactive = no such curve, though single readings can be large; an effect the other way counts as inactive or inconclusive. Unless noted, % is set by controls: 0 for no effect and ±100 for the full control effect.
SMILES,KB-V1 cytotox,IL-1B inflam inh,HT1080 IDH1KD tx,KB-3-1 cytotox,HT1080NT lethal
O=S(=O)(/N=C(/c1ccccc1)N1CCCCC1)c1ccccc1,?,-28,15%,i,8%
COc1ccc(-c2cc(C(=O)O)[nH]n2)cc1OC,i,-6,-8%,23µM*,-1%
O=C(NCCN1C(=O)S/C(=C\c2cccc(Cl)c2Cl)C1=O)C1=COCCO1,15µM*,i,?,21µM*,?
CC(O)c1nc2ccccc2n1C/C=C/c1ccccc1 (stereo not given),15µM*,24,-3%,i,3%
c1ccc(Cc2nnc3sc(-c4ccccn4)nn23)cc1,16µM*,12,-1%,?,15%
Cc1ccc(-c2cn3c(n2)sc2cc(C(=O)NC(C)C45CC6CC(CC(C6)C4)C5)ccc23)cc1 (stereo not given),i,/,/,i,/
Cc1nc(-c2cccnc2)sc1C(=O)Nc1ccc(Cl)cc1,18µM*,-12,5%,i,8%
CCC(C)NCCOCCSc1ccc(Cl)cc1 (stereo not given),i,-52*,-14%,i,0%
Cc1ccc(Cc2c(C)c(C#N)c3[nH]c4ccccc4n3c2=O)cc1,i,-22,-20%,?,-17%
O=C(NCC(c1ccc(Cl)cc1)N1CCCCC1)c1ccccc1F (stereo not given),i,/,/,i,/
COCCNC(=O)C1=C(N)C(C(=O)Nc2ccc(C)c(S(=O)(=O)N3CCCCC3)c2)SC1=Nc1ccc(C)cc1C (stereo not given),i,-20,?,i,13µM*
Cc1cc(S(=O)(=O)c2ccc([N+](=O)[O-])cn2)ccc1Br,?,-106*,3.7µM*,?,2.3µM*
CN(C)S(=O)(=O)N1CCCC(C(=O)c2ccc(-c3ccccc3)cc2)C1 (stereo not given),i,-23,-1%,i,-1%
CCOc1ccc(NC(=S)c2ccncc2)cc1,21µM*,-22,4%,23µM*,?
O=C(Nc1ccccc1Cl)N1CCN(c2ccccn2)CC1,16µM*,-22,-6%,?,9%
Cc1cccc(N2CCN(C(=O)CN3C(=O)NC4(CCCCCC4)C3=O)CC2)c1C,i,-12,-13%,i,-23%
CSc1nc2nc3c(cn2n1)C(=O)CC(c1ccccc1)C3 (stereo not given),13µM*,-19,13%,i,10%
Cc1ccc(-c2nnc(N3CCN(CCO)CC3)c3ccccc23)cc1,i,?,0%,i,-7%
COc1cc(NS(=O)(=O)c2ccc(Br)s2)cc(OC)c1,16µM*,38,-26%,?,-27%
O=C(Nc1nc(-c2ccccc2)ns1)c1cccs1,i,-12,4%,i,?
Cc1ccc(C2=CC(=O)C[C@H](c3ccc(Cl)cc3)C2)cc1,i,18,8%,i,3%
O=C(Nc1nc(-c2ccc(Cl)s2)cs1)c1cccs1,?,-84*,?,i,?
Cc1ccc(C)c(S(=O)(=O)N2CCN(C(=O)CNC(=O)c3ccc4ccccc4c3)CC2)c1,23µM*,-6,-18%,?,-19%
CCN(c1ccc(NS(=O)(=O)c2cc(Cl)ccc2Cl)cc1)C(C)C,?,-92*,?,?,?
BrC(=C\c1ccccc1)/C=N/Nc1ccc2nncn2n1,?,-86*,?,i,-8%
SMILES,KB-V1 cytotox,IL-1B inflam inh,HT1080 IDH1KD tx,KB-3-1 cytotox,HT1080NT lethal
NC(=O)c1ccc(-n2nnnc2SCC(=O)Nc2ccccc2F)cc1,i,-19,-9%,i,-6%
C=CCn1c(SCC(C)=O)nnc1-c1cc(-c2ccccc2)sc1N,18µM*,-8,-2%,i,-2%
O=C1N=c2ccccc2=C1c1sc(=S)n(NC(=O)c2ccccc2)c1O,i,46,-3%,i,-11%
CN(C)CCCNC(=O)/C(=C\c1ccc(-c2cccc([N+](=O)[O-])c2)o1)NC(=O)c1ccccc1,i,-119*,?,i,?
CCOc1ccccc1CNC(=O)c1cc2oc3ccccc3c2n1C,?,-29,-29%,7.3µM*,-27%
Cn1c(CNC(=O)OC(C)(C)C)nnc1SCC(=O)N1CCOCC1,i,24,-2%,i,-6%
CN(CC(=O)NC(=O)NCc1ccco1)Cc1nc2ccccc2c(=O)[nH]1,i,0,11µM*,i,?
CC(C)C1OC(c2cccc(NC(=O)c3cccs3)c2)OCC1(C)C (stereo not given),?,-75*,?,?,?
CCC(Sc1nc(N)c(NC(=O)c2ccc(Br)o2)c(=O)[nH]1)C(=O)O (stereo not given),i,i,17%,i,0%
O=C(NCCS(=O)(=O)c1ccc(Br)cc1)c1ccccc1,i,19,7%,i,-4%
Cc1ccc(CNC(=O)CSc2ccsc2[N+](=O)[O-])cc1,i,?,-23%,i,-9%
Cc1cccc(NC(=O)c2ccc3c(O)c(S(=O)(=O)c4ccccc4)c(=O)[nH]c3c2)c1C,i,/,/,i,/
COc1ccc(Cn2c(/C=C/c3ccccc3)nc3ccccc32)cc1,13µM*,-78*,?,?,11µM*
O=C(COC(=O)/C=C/c1cc(Br)ccc1F)NC1CC1,i,-9,8%,i,1%
O=[N+]([O-])c1ccc(S(=O)(=O)c2ccccc2)nc1,i,0,5.8µM*,i,5.8µM*
CCOC(=O)c1c(-c2ccc(C)o2)csc1NC(=S)NC(=O)c1ccccc1Br,16µM*,0,?,?,?
C/C(O)=c1/cnc2nc3ccccc3n2c1=O,i,25,7%,?,-11%
CCCc1cc(-c2[nH]ncc2-c2ccc(C(=O)OCC)o2)c(O)cc1O,?,-84*,?,i,?
CCOC(=O)C(=C1Nc2ccccc2N1)n1c(-c2cccnc2)nc2ccccc21,21µM*,-2,-10%,?,-19%
O=C(N/N=C/c1ccccc1[N+](=O)[O-])c1ccc(COc2ccccc2-c2ccccc2)cc1,2.1µM*,-4,10%,?,7%
CC(=O)N1c2ccc(S(=O)(=O)NCCC(=O)Nc3cccc(Cl)c3)cc2CC1C (stereo not given),i,64,-4%,i,-5%
O=C(C=Cc1ccccc1)c1ccc([N+](=O)[O-])cc1,i,-27,?,i,?
CCN(CC(=O)NC(C)(C)C)C(=O)c1ccccc1SCC(=O)NC1CCCCCCC1,i,42,0%,i,6%
CC1Cc2ccccc2N1C(=O)COC(=O)c1c2c(nc3ccccc13)CCCCC2 (stereo not given),9.2µM*,?,-26%,?,-25%
CCOc1ccccc1Nc1nc(-c2cccnc2)cs1,?,-59*,-15%,i,-16%
COc1ccc(NC(=O)CN(C)CC(=O)Nc2cccc3ccccc23)c(OC)c1,?,-7,6%,i,2%
